Compound activity (PubChem)
The list is not random: actives were taken first. Their share in the collection is about 4.3%.
MITF act: activators of MITF-driven TRPM1 promoter reporter, primary screen, cell-based, SK-MEL-5, luciferase, single point. 0.75% of 300,000 active. AID 588334, 2011. SK-MEL-5 TRPM1-promoter luciferase, 24 h; % of positive control, neutral wells = 0. activation, % at 12.5 µM;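 active = mean activation of at least 80% with every replicate also reaching 80%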;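 also: 0% = neutral control wells and 100% = parthenolide positive control wells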
esBAF inh: Bmi1 luciferase reporter increase in mESCs, primary screen, esBAF inhibitor project, mouse ES cells, Bmi1 luciferase knock-in, single point; 2% of 350,000 active; reporter increase, % at 12.5 µM; 24 h; 100% = twice the neutral-well signal; AID 602393, 2012; in the data active = activation above about 40%;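 also: 0% = median of the plate's neutral control wells and 100% = double that signal; a rise in the Bmi1 reporter signal indicates esBAF inhibition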
FGF22 binding: binders of human FGF22 protein, primary screen, FGF22 synaptogenesis inhibitor project, biophysical, thermal shift, single point; activity (Tm shift, normalised), % at 9.99 µM; Fibroblast growth factor 22 (Homo sapiens), Q9HCT0; 1.5% of 340,000 active; recombinant FGF22 thermal shift, SYPRO orange fluorescence; percent of sucrose octasulfate shift, DMSO zero; AID 651658, 2012;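 active = mean Tm shift, scaled 0 neutral to 100 positive control, at about 1.3% or above, every replicate too, limit read from the data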
Target sequence (Q9HCT0 whole entry, looked up): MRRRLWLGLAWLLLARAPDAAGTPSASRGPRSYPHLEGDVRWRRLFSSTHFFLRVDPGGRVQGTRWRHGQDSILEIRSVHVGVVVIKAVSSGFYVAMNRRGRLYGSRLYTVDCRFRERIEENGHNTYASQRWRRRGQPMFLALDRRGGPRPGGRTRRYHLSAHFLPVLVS
Wnt act: Wnt/beta-catenin pathway activators, primary screen, cell-based, plate reader, single point. Wnt/beta-catenin reporter cell assay, activator. activation, % at 9.35 µM. 1.2% of 300,000 active. AID 743398, 2014; in the data active = activation above about 30%, passing the limit was not always enough;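 also: 0% = neutral control wells and 100% = positive control wells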
MLL AF4-AF9 inh: inhibitors of AF4 peptide binding to AF9, primary screen, biochemical, AlphaScreen, biotin-AF4 peptide, FLAG-AF9, single point; Protein AF-9 (Homo sapiens), P42568; inhibition, % at 10 µM; 0.47% of 350,000 active;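 active = every replicate reaching a set inhibition limit, whatever the replicate mean, cut at about 25% in these data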;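 also: 0% = plate neutral control median and 100% = total signal loss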
SMARCA2 act: SMARCA2 (BRM) function activators, primary screen, cell-based, luminescence, high throughput; MG213 cells, MMTV-luciferase reporter, dexamethasone, overnight; activation, % at 9.1 µM; 1% of 370,000 active; AID 652017, 2013; in the data active = activation above about 7.8%;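 also: 0% = vehicle wells and 100% = reference activator wells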
SMARCA2 act conf: SMARCA2 (BRM) function activators, confirmation, cell-based, luminescence, triplicate | shares compounds with SMARCA2 act | MG213 cells, MMTV-luciferase with dexamethasone, overnight; MG213 cells expressing E1A, Rb sequestered; DMSO wells 0%, reference activator 100% | activation, % at 9.1 µM | 30% of 3,500 active | AID 652260, 2013;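 active = activation above its plate's cutoff, the mean activation of tested wells plus 3 SD, cut at about 7.9% in these data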
VP16 Luc act: GAL4-VP16 luciferase reporter activation, counter-screen for SMARCA2 (BRM) activator project, cell-based, pG5luc, luminescence, high throughput. shares compounds with SMARCA2 act. HEK293 GAL4-VP16 pG5luc reporter; scaled: DMSO wells 0%, SAHA wells 100%. activation, % at 9.1 µM. 41% of 3,500 active. AID 686939, 2013;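 active = activation above the solvent-only control well mean plus 3 SD, averaged across control plates, cut at about 5.2% in these data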
* = called active by the depositor; . = not tested or not shown.

SMILES | MITF act | esBAF inh | FGF22 binding | Wnt act | MLL AF4-AF9 inh | SMARCA2 act | SMARCA2 act conf | VP16 Luc act
N#CC1c2ccccc2-n2nncc2CN1C(=O)c1ccc([N+](=O)[O-])o1 (stereo not drawn) | . | . | . | . | . | -1.8 | . | .
Fc1cccc(F)c1-c1nc(-c2ccc(Cl)cc2)no1 | . | 64.4* | -0.1 | 64.5* | 5.5 | 8.2* | 13.2* | 2.9
Cc1ccccc1CN1Cc2cnnn2-c2ccccc2C1C#N (stereo not drawn) | -95.8 | 1.1 | 0.2 | -6.6 | -0.5 | 9.2* | -9.2 | -1.0
COc1ccc(CN2Cc3cc(-c4ccc(OC)cc4)ccc3-n3nncc3C2)cc1 | . | 23.2 | 0.0 | 0.0 | -1.1 | 8.0* | 2.3 | 1.7
COc1cc2c(cc1OC)-c1c3c(cc4c1[C@@H](C2)N(C)CC4)OCO3 | 5.5 | 0.5 | -0.5 | 2.0 | 19.8 | 11.4* | 14.9* | 1.7
Clc1ccc(N2CCN(Cc3ccccc3Cl)CC2)cc1 | 12.2 | 1.6 | 0.2 | 0.9 | 5.9 | 8.2* | 1.1 | 1.4
COc1ccc(-c2nc3ccccc3c(=O)o2)cc1 | 19.0 | 49.8* | -0.5 | 7.0 | -2.2 | 9.8* | 8.7* | 7.4*
COc1ccc(C#Cc2ccc([C@@H]3[C@H]4CN(C(=O)Cc5cccnc5)CCCCN4[C@H]3CO)cc2)cc1 | . | . | 0.4 | . | -5.0 | . | . | .
CC(C)CC#Cc1ccc([C@H]2[C@H](CO)N3CCCCN(C(=O)Cc4ccccn4)C[C@@H]23)cc1 | . | 0.7 | -0.1 | . | . | . | . | .
CCCCCCC(=O)N/N=C/c1c(O)n(CCc2ccccc2)c(=O)[nH]c1=O | . | -3.1 | -0.1 | 1.6 | -3.0 | 8.7* | -0.2 | -0.4
COC(=O)C(O)(c1ccc(NC(=O)NC2CCCCC2)cc1)C(F)(F)F (stereo not drawn) | 49.5 | 30.1 | 0.0 | -1.9 | -2.0 | 10.3* | 7.8 | 5.2*
COP(=O)(NC(C)=O)SC (stereo not drawn) | 1.4 | 2.6 | -0.1 | 0.5 | -0.6 | -4.0 | . | .
OC12ONC(c3ccccn3)C1N1CCC2CC1 (stereo not drawn) | -1.9 | -6.9 | 0.5 | 13.8 | 0.1 | 10.0* | 2.4 | 1.5
CCCCc1nc(N2CCNCC2)c(C#N)c2c1CSC(C)(C)C2 | . | -5.1 | . | -3.0 | . | -2.2 | . | .
CCCNC(=O)[C@H]1[C@H](CO)[C@H]2Cn3c(cccc3=O)[C@H]2N1C | . | -0.8 | 0.2 | . | -1.4 | . | . | .
Cc1cc2c(cc1C)NP(=S)(c1ccccc1)N2 | 70.7 | 39.3 | 42.8 | -2.6 | 11.7 | 9.3* | 6.3 | 8.3*
C[C@@H]1CN([C@@H](C)CO)C(=O)CCCn2nncc2CO[C@@H]1CN(C)C(=O)Oc1ccc2ccccc2c1 | . | 1.5 | 0.0 | -3.2 | -2.1 | -3.6 | . | .
CCOC(=O)c1c(C)[nH]c(C(=O)C(C)N2CCCC2)c1C (stereo not drawn) | 5.3 | . | 0.0 | -0.4 | 0.6 | 8.4* | 0.3 | 0.9
CN/C=C(/Cl)P(=O)(OC(C)C)OC(C)C | -4.5 | . | -0.1 | 2.1 | -2.7 | 8.0* | 3.8 | -0.9
COc1ccc2c(c1)C(c1ccc(N(CCCl)CCCl)cc1)=NCC2 | 19.5 | -15.6 | 0.0 | -3.5 | 6.1 | -5.5 | . | .
Cc1ccccc1NC(=S)NC(NC(=O)CF)C(Cl)(Cl)Cl (stereo not drawn) | -0.9 | . | 0.2 | -1.1 | -3.4 | 9.2* | 2.8 | -0.8
O=C(CN1C(=O)[C@@H](Cc2c[nH]c3ccccc23)N=C(c2ccccc2)c2ccccc21)NC1CCCCC1 | . | . | . | . | . | -3.3 | . | .
